Assay outcomes deposited in PubChem by The Scripps Research Institute Molecular Screening Center.
SF-1 inh – blocks the human nuclear receptor SF-1 | Q13285 | CHO-K1 Gal4-SF-1 LBD luciferase reporter | inhibition, % at 10 µM | 65,000 compounds, 0.55% hits | AID 525;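 active = inhibition above the mean inhibition of all tested compounds plus 3 SD, cut at about 48% in these data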;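 also: 0% = SF-1 transfected cells with DMSO and 100% = mock-transfected cells lacking SF-1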
Target sequence (Q13285 whole entry, looked up, the tested form may be a part): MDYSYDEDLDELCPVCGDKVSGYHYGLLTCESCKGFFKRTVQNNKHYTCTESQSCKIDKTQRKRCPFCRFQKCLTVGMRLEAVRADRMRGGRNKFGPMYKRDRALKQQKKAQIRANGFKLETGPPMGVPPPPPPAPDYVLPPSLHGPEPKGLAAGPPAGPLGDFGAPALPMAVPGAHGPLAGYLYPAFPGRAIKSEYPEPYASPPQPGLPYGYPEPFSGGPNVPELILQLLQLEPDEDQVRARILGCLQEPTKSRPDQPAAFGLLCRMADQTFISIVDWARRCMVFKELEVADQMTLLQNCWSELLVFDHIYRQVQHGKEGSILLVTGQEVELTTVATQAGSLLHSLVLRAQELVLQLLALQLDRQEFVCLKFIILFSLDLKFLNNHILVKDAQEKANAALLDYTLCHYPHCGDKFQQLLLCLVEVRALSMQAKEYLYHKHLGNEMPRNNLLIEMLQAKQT
Starred values were filed as active, the others as inactive. Only a selection was taken, and hits are over-represented in it overall.

What do the screens show for `CCCC12CN3CC(C)(CN(C1)C3c1ccc(OC(C)C)cc1)C2=O` (stereo not drawn)?
SF-1 inh: 8

What do the screens show for `CCC(=O)Nc1nc(C)cc(SCC(=O)OC)n1`?
SF-1 inh: 2

Results for CC(=O)c1cccc(-n2nnnc2SCC(=O)N2CCCC2)c1 ?
SF-1 inh: 2

What do the screens show for `COc1ccccc1-n1nnnc1SCC(=O)Nc1cc(C)on1`?
SF-1 inh: 3

What do the screens show for `Cc1ccc(C(=O)/C=C/Nc2ccccn2)cc1`?
SF-1 inh: 83*

How did CC1(C)CNC(=O)c2sc(N3CCOCC3)nc2C1 do in these assays?
SF-1 inh: -4

What do the screens show for `Cc1ccccc1C(=O)Nc1ccc(Br)cn1`?
SF-1 inh: -82

How did O=C(O)CSc1ccccn1 do in these assays?
SF-1 inh: -2

How did Cc1ccc2nc3c(cc(C#N)c(=O)n3CC3CCCO3)c(=O)n2c1 (stereo not drawn) do in these assays?
SF-1 inh: -2

Results for CCOc1ccc(OCC)c(NC(=O)CSc2nc3c(c(=O)n(C)c(=O)n3C)n2C(C)C)c1 ?
SF-1 inh: -101

Results for CCOC(=O)C1CCN(C(=O)c2ccc(Cl)c(S(=O)(=O)N3CCOCC3)c2)CC1 ?
SF-1 inh: -4

How did Cc1cc(-c2ccccc2)nc(N2CCC(C(=O)NC(C)C)CC2)n1 do in these assays?
SF-1 inh: -97

How did Clc1ccc2nc(N3CCCCC3)sc2c1 do in these assays?
SF-1 inh: -65

What do the screens show for `COc1ccc(-c2nnc(SCC(=O)c3cc(C)n(Cc4cccs4)c3C)o2)cc1`?
SF-1 inh: 12

How did CCCCCOC(=O)c1[nH]c2c(c1C)C(=O)CC(c1ccco1)C2 (stereo not drawn) do in these assays?
SF-1 inh: 57*

How did COc1cccc2cc(C(=O)C3=C(O)C(=O)N(CCN4CCOCC4)C3c3cccs3)oc12 (stereo not drawn) do in these assays?
SF-1 inh: 13

Results for CC(C)c1nnc(NC(=O)C2CCN(c3nc4ccccc4s3)CC2)s1 ?
SF-1 inh: -18

How did c1ccc2c(c1)CCN(c1nc3cc4c(cc3s1)OCCO4)C2 do in these assays?
SF-1 inh: 60*

How did Cc1cc(F)ccc1S(=O)(=O)Nc1ccccc1C(=O)Nc1ccc2[nH]c(=O)[nH]c2c1 do in these assays?
SF-1 inh: 9

How did Cc1cccc(-c2nnc(-c3ccccc3)o2)c1 do in these assays?
SF-1 inh: -60

How did CCCn1c(SCC(=O)N2CCN(S(=O)(=O)c3ccc(Cl)cc3)CC2)n[nH]c1=O do in these assays?
SF-1 inh: 13

How did CCC1CCCCN1CCCNC(=O)CNC(=O)Cn1ccc2ccccc2c1=O (stereo not drawn) do in these assays?
SF-1 inh: 5

Results for CCOC(=O)c1[nH]c(C)c(C(=O)Nc2ccccc2F)c1C ?
SF-1 inh: -83

What do the screens show for `O=S1CCCSC1c1cccnc1` (stereo not drawn)?
SF-1 inh: 1

Results for Cc1nc2sc(C(c3ccco3)N3CCC(Cc4ccccc4)CC3)c(O)n2n1 (stereo not drawn) ?
SF-1 inh: -12

What do the screens show for `Cc1nnc(Sc2nc(Sc3nnc(C)s3)nc(N3CCN(C)CC3)n2)s1`?
SF-1 inh: 96*

How did Cn1c(=O)oc2cc(S(=O)(=O)N3CCC(N4CCCCC4)CC3)ccc21 do in these assays?
SF-1 inh: 26

Results for C/C(N)=C(/C#N)C(=O)CSc1nc2ccc(C)cc2[nH]1 ?
SF-1 inh: -77

How did O=C(CC1OC(=O)c2ccccc21)c1ccco1 (stereo not drawn) do in these assays?
SF-1 inh: 2

How did Cc1ccccc1-c1nc2cc(N)ccc2o1 do in these assays?
SF-1 inh: -58

Results for CCOC(=O)C1=C(C)NC2=C(C(=O)CCC2)C1c1cc(OC)ccc1OC (stereo not drawn) ?
SF-1 inh: -2

How did CCCCOc1ccc(OC(=O)c2cccnc2)cc1 do in these assays?
SF-1 inh: 66*

Results for Nc1ccc2c(c1)C(=O)N(CCCC(=O)O)C2=O ?
SF-1 inh: 20

Results for CCC(CC)c1nc(NCCC(=O)O)c2ccccc2n1 ?
SF-1 inh: 6

Results for O=C(C1COc2ccccc2O1)N1CCc2ccccc21 (stereo not drawn) ?
SF-1 inh: -54

Results for COc1cc([C@@H]2c3cc4c(cc3[C@H](O)[C@H]3COC(=O)[C@H]23)OCO4)cc(OC)c1OC ?
SF-1 inh: 78*

What do the screens show for `CC1CN(c2oc(Cc3cccc4ccccc34)nc2C#N)CC(C)O1` (stereo not drawn)?
SF-1 inh: 14

Results for CC(C)Cn1c(N)c(C(=O)CSc2ccc3c(c2)OCCO3)c(=O)n(C)c1=O ?
SF-1 inh: 69*

What do the screens show for `Cc1cc(N2CCN(c3nc4ccccc4s3)CC2)n2ncnc2n1`?
SF-1 inh: 55*

Results for CCCCn1c2c(c(=O)n(C)c1=O)C(c1ccc(OC)cc1)N1CCCCCC1=N2 (stereo not drawn) ?
SF-1 inh: 49*

What do the screens show for `Cc1cnc(C(=O)Nc2cccc3cccnc23)cn1`?
SF-1 inh: 61*

How did Cc1cc(Nc2ccc(F)cc2F)n2ncnc2n1 do in these assays?
SF-1 inh: -9

What do the screens show for `O=C(O)C1CC=CCC1C(=O)Nc1ccc(S(=O)(=O)N2CCCc3ccccc32)cc1` (stereo not drawn)?
SF-1 inh: -12

How did CCc1nn(CC(=O)O)c(=O)c2ccccc12 do in these assays?
SF-1 inh: -18

Results for CCN(CCCNC(=O)CC1Oc2ccc(C)cc2NC1=O)Cc1ccccc1 (stereo not drawn) ?
SF-1 inh: -8

What do the screens show for `Cc1ccc(-n2ncc3c(=O)n(CC(=O)NCc4ccco4)cnc32)cc1C`?
SF-1 inh: -12

How did CN(CC1CCCO1)S(=O)(=O)c1ccc(C(=O)Nc2nc(-c3ccccn3)cs2)cc1 (stereo not drawn) do in these assays?
SF-1 inh: 70*

Results for Cc1cc(C(=O)CSc2nc3ccccc3o2)c(C)n1C1CC1 ?
SF-1 inh: -61

Results for CC(C(=O)N1CCCCC1)N1C(=O)c2ccccc2C1=O (stereo not drawn) ?
SF-1 inh: 4

Results for CCn1ccnc1C(O)c1cccc(OC)c1OC (stereo not drawn) ?
SF-1 inh: -8

What do the screens show for `COC(=O)CSc1nc(C)cc(Oc2ccccc2)n1`?
SF-1 inh: -7

What do the screens show for `O=C(CSc1cn(Cc2ccccc2)c2ccccc12)Nc1nccs1`?
SF-1 inh: -84

Results for COCCCNc1oc(-c2ccccc2OC)nc1C#N ?
SF-1 inh: 7
